# Measurements taken from PubChem BioAssay AID651826 (Vanderbilt Specialized Chemistry Center, 2012).
# Activity calls are given as the source filed them.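 Rule for the calls: active = inhibition above 50% of specific binding or functional response at a panel target; inactive = the rest.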
# Test: off-target binding across receptor panel, profiling panel, selectivity assay for E-cadherin project, biochemical, Ricerca panel, radioligand binding (AID 651826)
# Details: Ricerca radioligand binding/enzyme panel, % inhibition, at 10 µM, stronger effect = higher value
smiles,measurement,setting,value
O=C(NCCCNC(=O)c1ccc[nH]c1=O)c1cc(-c2ccccc2)on1,inhibition,,74% (active)
same,inhibition,measured here: 5-HT1A binding,-4%
same,inhibition,measured here: GABAA muscimol site binding,20%
same,inhibition,measured here: adenosine A1 binding,71%
same,inhibition,measured here: cannabinoid CB1 binding,-23%
same,inhibition,measured here: dopamine D3 binding,18%
same,inhibition,measured here: dopamine transporter binding,31%
same,inhibition,measured here: hERG channel binding,13%
same,inhibition,measured here: mu opioid binding,-5%
same,inhibition,measured here: muscarinic M1 binding,9%
same,inhibition,measured here: norepinephrine transporter binding,13%
same,inhibition,measured here: serotonin transporter binding,10%
same,inhibition,measured here: sigma1 receptor binding,47%
